D1 mod = allosterically modulates the human D1 dopamine receptor; HEK293 D1, CRE-luciferase, dopamine EC30 potentiation; actives deviate in either direction; B-score at 10 µM; actives 5.9% (n = 58,000);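 active = luminescence count or its row- and column-corrected plate score outside the 99.7% band of the plate's sample wells, on either side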
hDAT+cocaine = human DAT dopamine uptake with cocaine, either direction; B-score at 10 µM; actives 1.3% (n = 110,000); Q01959; LLC-PK1 hDAT cells, [14C]-dopamine uptake with cocaine IC80; actives deviate in either direction; AID 449768;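 active = Z score or B-score, a plate-position-corrected score, falls beyond the plate's 99.7% confidence bounds, in either direction; inactive = both scores lie inside the 99.7% bounds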;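 also: scored against the spread of the other compound wells on the same plate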
Target sequence (Q01959 whole entry, looked up): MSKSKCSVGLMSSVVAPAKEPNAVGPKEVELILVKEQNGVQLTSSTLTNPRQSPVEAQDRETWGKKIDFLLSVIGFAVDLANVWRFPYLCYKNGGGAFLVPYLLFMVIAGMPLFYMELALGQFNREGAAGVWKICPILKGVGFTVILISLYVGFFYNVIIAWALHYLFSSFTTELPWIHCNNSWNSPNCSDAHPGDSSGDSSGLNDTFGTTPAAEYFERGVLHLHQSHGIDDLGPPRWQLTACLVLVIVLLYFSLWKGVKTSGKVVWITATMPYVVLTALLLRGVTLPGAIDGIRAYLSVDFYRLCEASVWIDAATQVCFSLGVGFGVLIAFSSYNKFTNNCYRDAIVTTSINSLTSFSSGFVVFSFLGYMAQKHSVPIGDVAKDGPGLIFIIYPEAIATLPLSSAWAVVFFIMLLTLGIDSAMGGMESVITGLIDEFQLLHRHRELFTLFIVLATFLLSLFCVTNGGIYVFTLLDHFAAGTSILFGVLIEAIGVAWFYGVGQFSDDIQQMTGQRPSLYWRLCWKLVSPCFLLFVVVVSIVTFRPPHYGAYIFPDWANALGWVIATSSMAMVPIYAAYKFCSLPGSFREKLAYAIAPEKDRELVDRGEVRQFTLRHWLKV
EphB4 antag = EphB4-ephrin-B2 interaction antagonism | EphB4 LBD / TNYL-RAW-Alexa532 peptide, fluorescence polarization | inhibition, % at 7 µM | P54760 | AID 720 | actives 0.15% (n = 97,000);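 active = inhibition above the screen-wide mean inhibition plus 3 SD, cut at about 15% in these data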;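 also: 0% = DMSO wells and 100% = excess unlabeled TNYL-RAW peptide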
Starred values were filed as active, the others as inactive; / = not tested or not shown. The entries come from a sample that favours hits as a whole.

SMILES	D1 mod	hDAT+cocaine	EphB4 antag
COC(=O)c1cc(-c2ccccc2)sc1N	/	-0.037	3
O=C(COC(=O)C1CC1)NCc1ccccc1Cl	/	-2.4	4
O=C(NCCc1ccc(Cl)cc1)C1CCN(S(=O)(=O)c2cccc3nonc23)CC1	-0.096	-2.2*	-4
COc1cc(-c2nnc(SCC3(c4ccc(Br)cc4)OCCO3)o2)cc(OC)c1OC	/	0.64	-7
COc1ccc(C(=O)N2CCC(n3c(C)nc4cc(F)ccc43)CC2)cc1OC	1.3	2.8*	3
COC(=O)[C@@](C)(O)C1(C(=O)SC(C)(C)C)CC1	/	0.16	/
Cc1nc2ccccn2c1C(=O)N/N=C/c1cc(C)n(-c2ccc(Cl)cc2)c1C	/	0.69	3
O=C(CCCCCn1c(=O)[nH]c2ccsc2c1=O)NCc1ccc2c(c1)OCO2	/	0.017	5
OCCn1c(-c2ccc3c(c2)OCO3)csc1=Nc1ccccc1	-3.4*	0.41	3
COC(=O)C1=C(C(=O)OC)[C@@H]2N(C)c3ccccc3[C@@]23C[C@@H](C(=O)OC)N(C(=O)c2cc(C)oc2C)C3=N1	/	0.6	/
CCOc1ccc(CCNC(=O)CCn2cccc2)cc1OCC	2.5	-4.3*	3
CCCCCCn1cnc2c(c1=O)c1nc3ccccc3nc1n2/N=C/c1ccco1	-0.61	4*	-7
COc1ccc(-c2cn3c(C)c(C(=O)Nc4ccncc4)sc3n2)cc1	-3.3*	-0.28	5
COc1cccc(C(=O)OCn2nnc3ccccc3c2=O)c1OC	5.2*	-0.84	/
O=C(CSc1ccc(Cl)cc1Cl)N1CCC(c2nc3ccccc3s2)CC1	/	1.9	-3
CC(=O)Oc1cc2oc(=O)c3c(c2cc1Cl)CCC3	-0.61	5.6*	-8
Cc1cccnc1Nc1nc(-c2ccccn2)cs1	/	-0.73	1
CN(C)S(=O)(=O)c1cccc(NC(=O)COC(=O)CCc2nc3ccccc3s2)c1	/	0.018	-5
CCC/C=C(\CCC)C(NS(=O)(=O)c1cccc2cccnc12)c1ccc(C(=O)OC)cc1 (centres undefined)	/	0.062	/
Cn1cc(C(=O)c2ccccc2)cc1-c1nc2ccccc2n1C	-0.019	2.6*	-14
CC(C)C(=O)Nc1ccc(NC(=O)c2cc3ccccc3o2)cc1	/	-0.95	0
O=C(CSc1nnc2scc(-c3ccccc3)n12)Nc1ccc2c(c1)OCCO2	1.4	0.44	4
O=C(NC12CC3CC(CC(C3)C1)C2)c1ccc(S(=O)(=O)N2CCOCC2)cc1	0.24	2.5*	-8
Fc1ccc(C2=Nn3c(nnc3-c3n[nH]c4c3CCC4)SC2)cc1	-3*	1.1	10
c1ccc(-c2n[nH]c3ccccc23)cc1	1.4	0.25	/
SMILES	D1 mod	hDAT+cocaine	EphB4 antag
O=c1[nH]n(-c2cccc3cccnc23)c(=O)c2ccccc12	0.031	-0.51	4
CC(C)(C)c1ccc(/C([O-])=C(/C(=S)NCc2ccco2)[n+]2ccccc2)cc1	/	-0.46	-1
COC(=O)Nc1ccccc1C(=O)N1CCCCC1	-0.53	-2.7*	-2
COc1cc(CO)cc(Br)c1OCc1cccnc1	-3.1*	-0.97	/
CN(C)c1ccc(/C=C(\C#N)C(=O)Nc2nc3c(s2)CCN(Cc2ccccc2)C3)cc1	/	/	3
Cc1sc2ncnc(Sc3nnnn3-c3ccccc3)c2c1C	-4.8*	-0.34	-3
COc1ccc(-n2c(=O)c3ccccc3n(CC(=O)NC3CCCCC3)c2=O)cc1	/	-1.3	-1
COc1cc(OC)c(C(=O)Nc2cccc(C(C)=O)c2)cc1OC	/	0.68	6
COCCNS(=O)(=O)c1cccc2cccnc12	-1.1	-2.7*	/
COc1ccc(C(=O)O/N=C(\C)c2ccccc2)cc1	/	0.0021	-1
COCCNC(=O)c1ccccc1NC(=O)c1ccc(OC)c(OC)c1	2.1	-0.49	/
Nc1ccccc1C#CCCCCO	/	-0.067	/
Oc1[nH]c2ccccc2c1C=Nc1ccc2c(c1)OCCO2	-2.9*	1.1	4
OCCNc1nc(N2CCCC2)nc(N2CCCC2)n1	/	1.4	-3
CCOC(=O)c1c(-c2cccs2)csc1NC(C)=O	/	0.21	-3
CCCC[C@@H]1CCCO[C@@](C(=O)NCc2ccccn2)(C(F)(F)F)C1	/	3.1*	/
CC(CN(C)Cc1ccccc1)OC(=O)c1cccs1 (centres undefined)	-0.3	0.21	10
COc1ccc(C2=CC3=C(Br)C(=O)C(C)(OC(=O)c4cnc5ccccc5n4)C(=O)C3=CO2)cc1 (centres undefined)	/	-0.42	/
CCOC(=O)NC1(C(F)(F)F)C(=O)N(Cc2ccccc2)C2=C1C(=O)CC(C)(C)C2 (centres undefined)	/	-0.071	6
CCCN(CC1CC1)C(=O)CSc1nnc(-c2cc(-c3cccs3)nc3ccccc23)o1	/	-0.011	-1
COC(=O)c1ccc(=O)c2nc3/c(=C/O)c(O)cc(=O)c3[nH]c12	/	-1.4	/
COc1ccc(-n2c(SCC(=O)NCC3CCCO3)nc3ccccc32)cc1 (centres undefined)	/	1.1	1
CCOC(=O)c1sc(NC(=O)c2c(C)nn(Cc3ccccc3)c2C)cc1C	-3.2*	2	-11
Brc1ccccc1OCCCCCN1CCCC1	/	0.026	2
COc1cc2[nH]c(=O)n(CCCCCC(=O)NCCCN3CCCC3=O)c(=O)c2cc1OC	-0.18	-0.17	-10
SMILES	D1 mod	hDAT+cocaine	EphB4 antag
CCC(C)NS(=O)(=O)c1ccc(S(=O)(=O)N2CCCC3(CCCCC3)C2)cc1 (centres undefined)	/	1.2	5
COc1ccc(N2CCN(Cc3nc4ccccc4c(=O)[nH]3)CC2)cc1	-0.035	-0.19	-2
Cc1cc(C)cc(Oc2ccccc2C=O)c1	/	0.037	3
O=C1c2ccccc2-c2ncnc3cccc1c23	13*	/	4
CC(=Nc1ccccc1)C1=C(O)COC1=O	/	-0.33	2
CC1(C)N=C(SCC(=O)Nc2ccccc2)C(c2ccc(Cl)cc2)=N1	/	2.2	-9
CC(=O)c1cccc(NC(=O)Cc2ccc3c(c2)CCCC3)c1	/	-0.4	0
Cc1cc(C(=O)Nc2nc3c(s2)CCCC3)cs1	-5*	0.42	/
CC(C)CC(=O)NC(NC(=S)Nc1sc2c(c1C#N)CCCC2)C(Cl)(Cl)Cl (centres undefined)	/	-0.97	5
CC(C)c1nc(SCc2c(F)cccc2Cl)c2c(=O)n(C)c(=O)n(C)c2n1	-3.7*	3.3*	-8
CC(O)c1cccc(NC(=O)CCC(=O)O)c1 (centres undefined)	-0.79	-0.72	19*
CCN(CC)C(=O)c1c2c(nc3ccccc13)-c1ccccc1CC2	/	-0.13	-6
O=C(c1cccc(F)c1)N1CCN=C1SCc1cccnc1	0.0098	0.88	-2
COc1cc2c(cc1OC)C1=NC(=O)CN1C(SCc1ccccc1)=N2	/	0.14	/
O=CNc1ccc(S(=O)(=O)NCc2ccccc2)cc1	/	-0.006	11
CNC(=O)CSCc1cnn(-c2ccccc2)c1-n1cccc1	/	-0.46	3

Assay outcomes from PubChem.
